The target in experiment [1] is Estrogen receptor (Homo sapiens) (UniProt P03372). As to the kind of experiment: qHTS assay to identify small molecule antagonists of the estrogen receptor alpha (ER-alpha) signaling pathway using the BG1 cell line in the presence of 0.1 nM 17-beta-estradiol (AID 1259244). Note: nearly all actives have a fitted effect of over 50% in size. The gist of the method:
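Quantitative high-throughput screen in VM7Luc4E2 cells: compound plus 0.1 nM E2 (final), 22 h, 37C, 5% CO2; ONE-Glo added, 30 min room temperature, luminescence measured.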
Background: Quantitative high-throughput screening tests each substance at several concentrations.

Experiment [2] in a line: qHTS assay to identify small molecule HDAC inhibitors (AID 1259364). Note: nearly all actives have a fitted effect of over 45% in size. Note: potency is the fitted concentration of half-maximal effect. The gist of the method:
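Endogenous HDAC class I/II activity was measured in wild-type HCT-116 cells by HDAC-Glo luminescence after 2 h compound treatment.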

Experiment [3] in a line: qHTS assay to identify small molecule HDAC inhibitors - cell viability counter screen (AID 1259365). Note: series mostly up to about 92 µM; nearly all actives have a fitted effect of over 50% in size. Summed up:
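Following a 2hr exposure of overnight-plated wild-type HCT-116 cells to DMSO-delivered compounds, CellTiter-Glo was added and luminescence recorded after 30min at room temperature.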

Experiment [4] in a line: qHTS assay to identify small molecule agonists of the sonic hedgehog signaling (Shh) pathway - cell viability counter screen (AID 1259366). Note: nearly all actives have a fitted effect of over 50% in size. The gist of the method:
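After a 4hr attachment at 37C, NIH/3T3 cells bearing an integrated Gli1-driven luciferase reporter were dosed with compounds. Treatment lasted 24hr, with the final hour including CellTiter-Fluor for a fluorescence viability measurement.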

Experiment [5] can be described thus: qHTS assay to identify small molecule antagonists of the sonic hedgehog signaling (Shh) pathway - cell viability counter screen (AID 1259367). Note: nearly all actives have a fitted effect of over 55% in size. Summed up:
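Seed 3T3 Gli1-Luc cells at 2,000 per well; incubate 4 hr; add compound in DMSO, then conditioned medium; incubate at 37C with 5% CO2; add CellTiter-Fluor after 23 hr; read fluorescence 1 hr later.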

Experiment [6] in a line: qHTS assay to identify small molecule agonists of the sonic hedgehog signaling (Shh) pathway (AID 1259368; calls by dose curve;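 note: NIH/3T3-derived 3T3Gli1-Luc cells carrying a stable Gli1-driven firefly luciferase reporter; series mostly up to about 92 µM; nearly all actives have a fitted effect of over 15% in size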). The gist of the method: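 Luminescent signal was taken as a measure of Gli1-controlled luciferase expression in stably transfected NIH/3T3-derived cells that had been treated for 24 hr with compounds delivered in DMSO.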
Experiment [7] can be described thus: qHTS assay to identify small molecule agonists of the androgen receptor (AR) signaling pathway in the presence of an antagonist - cell viability counter screen (AID 1259379).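 Note: MDA-kb2 human breast cancer cells carrying an MMTV luciferase reporter; series mostly up to about 92 µM; nearly all actives have a fitted effect of over 25% in size.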 The gist of the method: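 In MDA-kb2 cells (human breast carcinoma, MMTV-luciferase), compounds at 15 concentrations plus 3.0uM nilutamide; 16 hr, 37C, 0% CO2; CellTiter-Fluor fluorescence read for viability.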

A short description of experiment [8]: qHTS assay to identify small molecule antagonists of the estrogen receptor beta (ER-beta) signaling pathway - cell viability counter screen (AID 1259382). Note: series mostly up to about 92 µM; nearly all actives have a fitted effect of over 55% in size. Summed up:
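Tox21 10K library tested in qHTS format on ER-beta-bla HEK293T cells stimulated with 1nM E2; 16 hr treatment at 37C. Same-well CellTiter-Glo luminescence served as the cell viability measure.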

In experiment [9] the target is Estrogen receptor (Homo sapiens) (UniProt P03372). As to the kind of experiment: qHTS assay to identify small molecule agonists of the estrogen receptor alpha (ER-alpha) signaling pathway in the presence of an antagonist (AID 1259383; calls by dose curve; note: nearly all actives have a fitted effect of over 15% in size; note: potency is the fitted concentration of half-maximal effect; for activation: top concentration of the series differs between compounds). Summed up:
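In VM7Luc4E2 cells, 4,000 per well, compounds at 15 concentrations were co-incubated 22hr at 37C with 10.0nM final ICI-182,780. Luminescence from the stably transfected 4×ERE-luciferase reporter was recorded 30min after ONE-Glo addition.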

Experiment [10] can be described thus: qHTS assay to identify small molecule agonists or antagonists of the thyroid stimulating hormone receptor (TSHR) signaling pathway - wild type cell line counter screen (AID 1259384; calls by dose curve). The gist of the method:
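Wild-type Hek293 cells, 800/well, 18 h at 37C, then compound with Ro20-1724 for 30 min RT. cAMP by HTRF (cAMP-d2/anti-cAMP cryptate), 1 h RT, fluorescence read. 15 concentrations, triplicates.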

Experiment [11] can be described thus: qHTS assay to identify small molecule agonists of the estrogen receptor alpha (ER-alpha) signaling pathway in the presence of an antagonist - cell viability counter screen (AID 1259386).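 Note: series mostly up to about 92 µM; cells exposed to compounds for 22 h at 37 °C before the viability read; nearly all actives have a fitted effect of over 30% in size.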 Summed up: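 Fluorescent CellTiter-Fluor viability signal from VM7Luc4E2 cells, with the reagent added during the final hour of a 22hr compound exposure at 37C in the presence of 10.0nM ICI-182,780.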

Experiment [12] deals with Progesterone receptor (Homo sapiens) (UniProt P06401). As to the kind of experiment: qHTS assay to identify small molecule agonists of the progesterone receptor (PR) signaling pathway (AID 1346784; calls by dose curve; note: nearly all actives have a fitted effect of over 30% in size). Summed up:
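Using charcoal-stripped serum (2%) to limit endogenous steroids, PR-UAS-bla HEK 293T cells received compounds for 16 hr at 37C after 6 hr plating; beta-lactamase FRET fluorescence was recorded following 2 hr substrate loading at room temperature.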

Experiment [13] is described as follows: qHTS assay to identify small molecule antagonists of the sonic hedgehog signaling (Shh) pathway (AID 1259369; calls by dose curve; note: nearly all actives have a fitted effect of over 45% in size; note: potency is the fitted concentration of half-maximal effect). Summed up: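 Screening used 3T3Gli1-Luc cells at 2,000 per well, compounds delivered in DMSO, and conditioned medium as agonist stimulus; plates incubated 24hr at 37 C and 5% CO2 before a 30min luciferase step.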
Experiment [14] can be described thus: qHTS assay to identify small molecule agonists of the estrogen receptor beta (ER-beta) signaling pathway - cell viability counter screen (AID 1259380). Note: nearly all actives have a fitted effect of over 30% in size. Summed up:
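Viability of ER-beta-UAS-bla HEK293T cells was determined by CellTiter-Glo luminescence following 16 hr treatment with test compounds at 37C.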

The target of experiment [15] is Progesterone receptor (Homo sapiens) (UniProt P06401). As to the kind of experiment: qHTS assay to identify small molecule antagonists of the progesterone receptor (PR) signaling pathway (AID 1346795; active = well fitted inhibition curve with a large enough effect in the signal ratio in the repeat runs, not every such curve was filed as active; the % refers to the signal ratio). The gist of the method: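 Inhibition of R5020-induced (1 nM final) beta-lactamase reporter signal in PR-UAS-bla HEK293T cells was scored by FRET fluorescence after overnight (16 hr) compound treatment.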
Sequence of Progesterone receptor (Homo sapiens) (P06401 whole entry, looked up): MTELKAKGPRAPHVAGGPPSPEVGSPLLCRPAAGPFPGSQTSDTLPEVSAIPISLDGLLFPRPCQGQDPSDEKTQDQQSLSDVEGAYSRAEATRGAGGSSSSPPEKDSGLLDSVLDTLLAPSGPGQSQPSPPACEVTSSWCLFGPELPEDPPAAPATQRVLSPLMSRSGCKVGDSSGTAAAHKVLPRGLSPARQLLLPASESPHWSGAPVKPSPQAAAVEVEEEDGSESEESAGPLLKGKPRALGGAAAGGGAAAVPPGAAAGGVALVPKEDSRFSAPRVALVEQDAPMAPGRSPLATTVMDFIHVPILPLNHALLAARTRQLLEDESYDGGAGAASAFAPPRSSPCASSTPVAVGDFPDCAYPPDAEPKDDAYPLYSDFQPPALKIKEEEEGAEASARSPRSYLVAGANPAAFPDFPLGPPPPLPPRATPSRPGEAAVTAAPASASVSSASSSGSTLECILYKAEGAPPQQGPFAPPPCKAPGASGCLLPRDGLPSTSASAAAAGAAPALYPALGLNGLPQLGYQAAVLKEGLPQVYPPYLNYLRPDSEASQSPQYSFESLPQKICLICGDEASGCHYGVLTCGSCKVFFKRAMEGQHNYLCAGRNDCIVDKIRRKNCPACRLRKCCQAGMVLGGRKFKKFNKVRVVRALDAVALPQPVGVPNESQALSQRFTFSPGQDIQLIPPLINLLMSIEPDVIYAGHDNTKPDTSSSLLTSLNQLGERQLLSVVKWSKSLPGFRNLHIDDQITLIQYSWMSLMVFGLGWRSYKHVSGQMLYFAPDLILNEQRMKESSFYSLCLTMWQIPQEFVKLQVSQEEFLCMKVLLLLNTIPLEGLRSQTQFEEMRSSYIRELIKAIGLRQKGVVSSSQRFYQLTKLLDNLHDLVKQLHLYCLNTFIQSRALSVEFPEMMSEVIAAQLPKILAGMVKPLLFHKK

In experiment [16] the target is Estrogen receptor beta (Homo sapiens) (UniProt Q92731). As to the kind of experiment: qHTS assay to identify small molecule agonists of the estrogen receptor beta (ER-beta) signaling pathway (AID 1259377; active = well fitted activation curve with a large enough effect in the signal ratio in the repeat runs, not every such curve was filed as active; the % refers to the signal ratio; note: potency is the fitted concentration of half-maximal effect). Summed up:
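In HEK293T cells bearing a UAS-beta-lactamase reporter under ER-beta control, DMSO-delivered compounds were incubated for 16 hr at 37C. Activity was detected as fluorescence 2 hours after LiveBLAzer B/G FRET substrate addition.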

For experiment [17] the target is unchanged. As to the kind of experiment: qHTS assay to identify small molecule antagonists of the estrogen receptor beta (ER-beta) signaling pathway (AID 1259378; active = well fitted inhibition curve with a large enough effect in the signal ratio in the repeat runs, not every such curve was filed as active; the % refers to the signal ratio). Summed up: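 ER-beta-UAS-bla HEK293T cells in 2% charcoal-stripped FBS medium treated with compound plus 1nM final 17-beta-estradiol for 16 hr at 37C. Beta-lactamase reporter read by FRET substrate fluorescence after 2 hours at room temperature.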

Experiment [18] has as its target Thyrotropin receptor (Homo sapiens) (UniProt P16473). As to the kind of experiment: qHTS assay to identify small molecule antagonists of the thyroid stimulating hormone receptor (TSHR) signaling pathway (AID 1259385; calls by dose curve; note: nearly all actives have a fitted effect of over 20% in size). Summed up:
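TSHR-HEK293 cells (800/well) plated 18 h, then compounds with Ro20-1724 and TSH at 1.5 ng/mL final, 30 min at room temperature. cAMP quantified by HTRF (cAMP-d2/anti-cAMP-cryptate, 1 h); 15 concentrations in triplicate.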

Several values for one entry are separate records, joined by “and”; a condition that tells them apart may be missing. Identical values can stand only once. Inconclusive results are not listed. The source holds several records for some structures; these can differ, active in one and inactive in another. Activity calls are given as the source filed them. Unless noted, calls come from the whole dose curve; as a rule, active = well fitted curve in the direction sought with a large enough effect in the repeat runs; inconclusive = weak or mixed curves; inactive = no such curve, though single readings can be large; an effect the other way counts as inactive or inconclusive.

The source of these data is PubChem BioAssay (Tox21).

Sequence of Estrogen receptor (Homo sapiens) (P03372 whole entry, looked up): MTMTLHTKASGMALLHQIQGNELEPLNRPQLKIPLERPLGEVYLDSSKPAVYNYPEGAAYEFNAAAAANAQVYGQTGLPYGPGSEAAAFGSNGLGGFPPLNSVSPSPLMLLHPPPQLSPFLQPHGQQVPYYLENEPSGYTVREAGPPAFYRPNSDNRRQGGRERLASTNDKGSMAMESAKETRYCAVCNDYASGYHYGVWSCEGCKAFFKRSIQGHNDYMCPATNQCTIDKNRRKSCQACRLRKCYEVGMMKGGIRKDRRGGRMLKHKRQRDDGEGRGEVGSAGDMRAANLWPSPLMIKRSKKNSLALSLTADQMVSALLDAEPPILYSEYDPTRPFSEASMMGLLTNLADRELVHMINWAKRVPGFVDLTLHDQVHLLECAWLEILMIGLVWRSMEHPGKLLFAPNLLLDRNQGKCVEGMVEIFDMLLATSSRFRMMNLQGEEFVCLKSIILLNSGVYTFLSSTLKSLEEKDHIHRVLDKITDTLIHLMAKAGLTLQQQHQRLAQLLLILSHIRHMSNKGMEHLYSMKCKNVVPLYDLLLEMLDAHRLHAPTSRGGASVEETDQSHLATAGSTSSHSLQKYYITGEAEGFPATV
Sequence of Thyrotropin receptor (Homo sapiens) (P16473 whole entry, looked up): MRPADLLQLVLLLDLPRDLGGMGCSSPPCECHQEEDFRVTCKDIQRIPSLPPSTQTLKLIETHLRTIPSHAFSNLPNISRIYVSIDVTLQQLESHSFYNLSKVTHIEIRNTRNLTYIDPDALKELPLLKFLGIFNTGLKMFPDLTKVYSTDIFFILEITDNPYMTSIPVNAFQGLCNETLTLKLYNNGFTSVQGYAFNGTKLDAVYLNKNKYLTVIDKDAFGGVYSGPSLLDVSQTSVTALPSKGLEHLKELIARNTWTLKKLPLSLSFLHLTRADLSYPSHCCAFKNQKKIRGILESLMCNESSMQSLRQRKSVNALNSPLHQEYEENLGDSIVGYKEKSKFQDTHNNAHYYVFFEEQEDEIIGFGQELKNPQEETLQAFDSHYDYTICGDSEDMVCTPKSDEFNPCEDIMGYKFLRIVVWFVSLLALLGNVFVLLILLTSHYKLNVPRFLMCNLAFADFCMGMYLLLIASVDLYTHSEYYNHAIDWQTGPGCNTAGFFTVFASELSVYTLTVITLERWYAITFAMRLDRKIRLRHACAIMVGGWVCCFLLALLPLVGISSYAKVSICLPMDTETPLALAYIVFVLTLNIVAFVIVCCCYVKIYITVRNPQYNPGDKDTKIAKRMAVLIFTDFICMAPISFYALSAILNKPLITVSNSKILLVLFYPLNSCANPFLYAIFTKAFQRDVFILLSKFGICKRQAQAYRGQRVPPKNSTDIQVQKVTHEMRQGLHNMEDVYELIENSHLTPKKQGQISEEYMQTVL
Sequence of Estrogen receptor beta (Homo sapiens) (Q92731 whole entry, looked up): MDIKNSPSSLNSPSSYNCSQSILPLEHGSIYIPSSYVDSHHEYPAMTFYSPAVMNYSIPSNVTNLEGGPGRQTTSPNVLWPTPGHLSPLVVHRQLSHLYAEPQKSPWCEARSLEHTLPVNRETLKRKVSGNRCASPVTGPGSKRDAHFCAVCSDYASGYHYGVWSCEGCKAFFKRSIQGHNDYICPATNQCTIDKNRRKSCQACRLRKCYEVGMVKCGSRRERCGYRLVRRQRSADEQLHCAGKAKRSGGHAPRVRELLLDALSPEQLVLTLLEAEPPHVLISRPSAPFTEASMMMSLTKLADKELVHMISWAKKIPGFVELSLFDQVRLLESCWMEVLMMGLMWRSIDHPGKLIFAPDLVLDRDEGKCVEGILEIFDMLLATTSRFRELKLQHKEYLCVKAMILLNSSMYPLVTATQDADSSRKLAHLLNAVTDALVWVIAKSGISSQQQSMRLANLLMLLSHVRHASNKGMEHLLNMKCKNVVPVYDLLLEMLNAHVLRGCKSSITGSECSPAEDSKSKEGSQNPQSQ

Consider `Cc1cc(-c2cc(C)c(N)c(C)c2)cc(C)c1N`, for which the Potency entry in [1], in experiment [2], in [4], in experiment [5], in experiment [8] and in experiment [9] was “inactive” in each case. Moreover, the result in experiment [3], in [6], in [7], in [10], in [11] and in experiment [12] was inactive.
On to `CCCCN(CCCC)SN(C)C(=O)Oc1cccc2c1OC(C)(C)C2`, for which the Potency result in experiment [1], in experiment [2], in experiment [4], in experiment [5], in [14] and in experiment [8] was “inactive” throughout. Besides, the Potency result in experiment [9] and in [15] was “inactive” throughout. Further, the result in experiment [3], in experiment [6], in [7], in [10], in experiment [11] and in experiment [12] was inactive. Also, in experiment [13], the Potency is 31.1 µM (active) and inactive.
For the molecule `CNC(=O)Oc1ccccc1OC(C)C`, the Potency result in [1], in experiment [2], in experiment [4], in experiment [5], in experiment [16] and in experiment [14] was “inactive” in each case. In addition, the Potency entry in [8], in [9], in [18] and in experiment [15] was “inactive” each time. In addition, the molecule was classed as inactive in experiment [3], in [6], in experiment [17], in experiment [7], in experiment [10] and in experiment [11]. Besides, the molecule was classed as inactive in experiment [12].
On to `CCCCCCCCCl`, for which the Potency entry in experiment [1], in [2], in experiment [4], in experiment [5], in [16] and in experiment [14] was “inactive” in each case. Further, the Potency result in experiment [8] and in experiment [9] was “inactive” each time. Also, the outcome in experiment [3], in experiment [6], in experiment [17], in experiment [7], in experiment [11] and in experiment [12] was inactive.
Consider `CON(C)C(=O)Nc1ccc(Cl)c(Cl)c1`, for which the Potency result in experiment [1], in [4], in experiment [5], in experiment [14], in experiment [8] and in experiment [9] was “inactive” throughout. Further, the Potency entry in experiment [18] was “inactive”. Moreover, in [2], the Potency was 27.4 µM (active) and 19.3 µM (active). Also, the call in [3], in experiment [6], in experiment [7], in experiment [10], in experiment [11] and in experiment [12] was inactive.
On to `CC(Oc1ccc(Cl)cc1Cl)C(=O)O` (stereo unspecified), for which the Potency result in experiment [1], in experiment [2], in [4], in experiment [5], in experiment [14] and in [8] was “inactive” in each case. The Potency result in [9], in experiment [18] and in experiment [15] was “inactive” each time. In addition, the call in experiment [3], in experiment [6], in experiment [7], in [10], in experiment [11] and in [12] was inactive.
Turning to `CC(C)OC(=O)Nc1ccccc1`, the Potency entry in experiment [1], in experiment [4], in experiment [5], in experiment [13], in experiment [14] and in experiment [8] was “inactive” throughout. Moreover, the Potency result in [9], in [18] and in [15] was “inactive” throughout. Besides, in [2], the Potency is 27.4 µM (active) and 24.3 µM (active). Also, the molecule was called inactive in experiment [3], in experiment [6], in experiment [7], in experiment [10], in [11] and in experiment [12].
Consider `O=S(=O)(c1ccc(O)cc1)c1ccc(O)cc1`, for which the Potency entry in experiment [1], in [2], in [4], in experiment [5], in [14] and in experiment [8] was “inactive” throughout. The Potency entry in experiment [15] is “inactive”. The molecule was classed as inactive in [3], in [6], in experiment [17], in experiment [7], in experiment [11] and in [12]. The Potency in experiment [13] is 34.4 µM (active); in experiment [16] it was 4.35 µM (active) and 4.33 µM (active); in [9] it was 54.5 µM (active).
Consider `CC(C)C1(C)N=C(c2nc3ccccc3cc2C(=O)O)NC1=O` (stereo unspecified), for which the Potency result in experiment [1], in experiment [2], in experiment [4], in [5], in [16] and in experiment [14] was “inactive” throughout. The Potency result in experiment [8], in experiment [9], in experiment [18] and in experiment [15] was “inactive” in each case. Further, the outcome in experiment [3], in [6], in experiment [17], in [7], in [10] and in experiment [11] was inactive. Also, the outcome in experiment [12] was inactive.
